From the supplement of paper PMC12067093, “Discovery and optimisation of a covalent ligand for TRIM25 and its application to targeted protein ubiquitination” (Chemical Science, 2025)
Targets with the largest changes are over-represented here; the source holds about 21,000 in all.

Compound: Cc1cc(ccc1-c1ccccc1)C(=O)N1CCCN(CC1)C(=O)CCl [compound 10]
Experiment: probe-labelled cysteine peptide fold change vs DMSO (competition) (log2 fold change); higher = less target engagement (more negative = stronger competition)
Conditions: THP-1, incubation time: 4 h
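Further: competitive profiling in live THP-1 cells: cysteine peptides tagged with an iodoacetamide desthiobiotin (IA-DTB) probe, intensity after compound treatment relative to DMSO-treated cells.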

Target	probe-labelled cysteine peptide fold change (10 µM)	probe-labelled cysteine peptide fold change (50 µM)
REEP5_Q00765_18_NCMTDLLAK (UniProt Q00765)	-0.872	-1.97
RGPD3_A6NKT7_349_GEAGQNLLEMMACDR<|>RGPD1_P0DJD0_340_GEAGQNLLEMMACDR<|>RGPD2_P0DJD1_348_GEAGQNLLEMMACDR<|>RANBP2_P49792_348_GEAGQNLLEMMACDR<|>RGPD4_Q7Z3J3_349_GEAGQNLLEMMACDR (UniProt Q7Z3J3+P49792+P0DJD1+P0DJD0+A6NKT7)	-0.0339	0.0903
PYCR1_P32322_262_SLLINAVEASCIR (UniProt P32322)	0.0279	0.0718
RABGEF1_Q9UJ41_359_DLSIEEQSECAQDFYHNVAER (UniProt Q9UJ41)	-0.389	-0.123
RAB10_P61026_124_CDMDDK (UniProt P61026)	-0.104	0.0844
RGS10_O43665_66_EFSEENVLFWLACEDFK (UniProt O43665)	0.332	0.101
RABEPK_Q7Z6M1_36_VGHSCSYLPPVGNAK (UniProt Q7Z6M1)	-0.218	-0.0672
RAB29_O14966_127_CDLSPWAVSR (UniProt O14966)	-0.0495	0.0455
PRR14L_Q5THK1_1483_DTESCTSPCLLGAPR (UniProt Q5THK1)	-0.528	-1.12
PRMT3_O60678_67_LFTSAEETFSHCK (UniProt O60678)	0.049	0.0747
PSME4_Q14997_637_CCPEESLK (UniProt Q14997)	-0.0784	-0.446
RANBP2_P49792_707_AEDIENDALSPEEQEECK (UniProt P49792)	0.0365	0.0945
PREX1_Q8TCU6_836_LSLCEDSPMVTLTVDNVHLEHGVVYEYVSTAGVR (UniProt Q8TCU6)	-0.0714	0.185
RFXANK_O14593_205_CVEALLAR (UniProt O14593)	0.0175	-0.265
RIF1_Q5UIP0_2450_LSCMANSVIK (UniProt Q5UIP0)	-0.0942	-0.14
PRPF8_Q6P2Q9_2116_KFICISDLR (UniProt Q6P2Q9)	0.0139	0.129
RGPD3_A6NKT7_141_LKEQLLDCEGEDGWNK<|>RGPD8_O14715_141_LKEQLLDCEGEDGWNK<|>RANBP2_P49792_141_LKEQLLDCEGEDGWNK<|>RGPD4_Q7Z3J3_141_LKEQLLDCEGEDGWNK (UniProt Q7Z3J3+P49792+O14715+A6NKT7)	-0.113	-0.334
PSMD11_O00231_257_YMLLCK (UniProt O00231)	0.248	0.241
RET_P07949_987_LMLQCWK (UniProt P07949)	0.0807	0.122
PXN_P49023_523_ECFTPFVNGSFFEHDGQPYCEVHYHER (UniProt P49023)	0.032	0.12
RNF114_Q9Y508_160_NFDQEGLVEHCK (UniProt Q9Y508)	0.0873	0.126
PRKCSH_P14314_39_GVSLTNHHFYDESKPFTCLDGSATIPFDQVNDDYCDCK (UniProt P14314)	-0.151	-1.07
RANBP2_P49792_1749_CIACQCPSK (UniProt P49792)	0.0505	0.0953
PSMC1_P62191_58_LPLVTPHTQCR (UniProt P62191)	-0.0192	0.104
RHOC_P08134_20_TCLLIVFSK<|>RHOA_P61586_20_TCLLIVFSK<|>RHOB_P62745_20_TCLLIVFSK (UniProt P62745+P61586+P08134)	-0.323	-0.507
RFC3_P40938_32_NLVQCGDFPHLLVYGPSGAGKK (UniProt P40938)	-0.11	-0.186
PRKDC_P78527_1507_QCLPSLDLSCK (UniProt P78527)	0.0976	-1.07

Target	probe-labelled cysteine peptide fold change (10 µM)	probe-labelled cysteine peptide fold change (50 µM)
PRMT9_Q6P2P2_290_GESANCEK (UniProt Q6P2P2)	-0.112	-0.0837
QDPR_P09417_161_GAVHQLCQSLAGK (UniProt P09417)	0.0328	0.165
RBM28_Q9NW13_97_NENSECPK (UniProt Q9NW13)	-0.0194	0.16
RAI14_Q9P0K7_139_TALHYAAAQGCLQAVQILCEHK (UniProt Q9P0K7)	0.0635	-0.0217
RCCD1_A6NED2_139_LPLLPCAR (UniProt A6NED2)	-1.01	-1.9
PRKCI_P41743_137_LYCANGHTFQAK (UniProt P41743)	-0.00179	0.0748
RNASEH1_O60930_191_AEIHAACK (UniProt O60930)	-0.0799	-0.155
PRMT5_O14744_622_KVWYEWAVTAPVCSAIHNPTGR (UniProt O14744)	-0.0156	0.0576
RCHY1_Q96PM5_43_LCHDNNEDHQLDR (UniProt Q96PM5)	0.344	2.12
PXN_P49023_387_TWHPEHFVCTHCQEEIGSR (UniProt P49023)	-0.0992	-0.106
PTPN11_Q06124_318_CNNSKPK (UniProt Q06124)	-0.31	-1.11
PSMC3_P17980_240_ACAAQTK (UniProt P17980)	-0.0208	-0.0025
RGS14_O43566_183_ECLLAEAEGR (UniProt O43566)	-0.0353	0.16
REPIN1_Q9BWE0_433+436_VHSGERPFACEECGR (UniProt Q9BWE0)	-0.108	-0.289
QARS_P47897_665_GPSGCVESLEVTCR (UniProt P47897)	-0.11	0.446
RCSD1_Q6JBY9_181_RSQSDCGELGDFR (UniProt Q6JBY9)	-0.852	-1.19
RARS_P54136_34_NCGCLGASPNLEQLQEENLK (UniProt P54136)	-0.247	-1.27
RNF126_Q9BV68_13+16_YFCHCCSVEIVPR (UniProt Q9BV68)	-0.268	-1.16
RAD50_Q92878_133_CAEIDREMISSLGVSK (UniProt Q92878)	-0.195	-0.429
PRKDC_P78527_1364_DLCNTHLMR (UniProt P78527)	-0.0526	-0.0393
PRPF19_Q9UMS4_5+16_SLICSISNEVPEHPCVSPVSNHVYER (UniProt Q9UMS4)	0.0585	0.103
R3HCC1_Q9Y3T6_5_ALLCLDGVFLSSAENDFVHR (UniProt Q9Y3T6+R3HCC1)	0.242	0.0812
RARS2_Q5T160_479_LHSLEETFGCGYLNDFNTACLQEPQSVSILQHLLR (UniProt Q5T160)	-0.037	0.0628
RDH13_Q8NBN7_30_DYVTGGACPSK (UniProt Q8NBN7)	-0.162	-0.083
PUS7_Q96PZ0_319_CLMNFK (UniProt Q96PZ0)	-0.0229	-0.239
PTPN12_Q05209_164_ISCEDEQAR (UniProt Q05209)	0.159	0.15
PSMC6_P62333_228_DHQPCIIFMDEIDAIGGR (UniProt P62333)	-0.0612	0.106

Target	probe-labelled cysteine peptide fold change (10 µM)	probe-labelled cysteine peptide fold change (50 µM)
RNF113A_O15541_202_WDYQPDICK<|>RNF113B_Q8IZP6_196_WDYQPDICK (UniProt Q8IZP6+O15541)	-0.0623	-0.145
RACGAP1_Q9H0H5_419_VDDIHAICSLLK (UniProt Q9H0H5)	0.00786	0.00467
PRR14L_Q5THK1_1503_AQDPSSAGCDQIHGAFAK (UniProt Q5THK1)	-0.388	-1.59
PRKDC_P78527_1335_CTVVVR (UniProt P78527)	0.00715	0.101
RNF123_Q5XPI4_1277_ACINQHLMNNK (UniProt Q5XPI4)	-0.0494	-0.231
RLF_Q13129_1494_VCQTADTQGHEHQTTR (UniProt Q13129)	0.131	-0.309
RANGAP1_P46060_169_ILAAALTECHRK (UniProt P46060)	-0.159	-0.379
PRKCB_P05771_132+135_CDTCMMNVHKR (UniProt P05771)	-0.193	-0.881
RB1CC1_Q8TDY2_603_VPLLCDFEPLHQHVLALHNLVK (UniProt Q8TDY2)	-0.156	-1.09
RHOG_P84095_18_TCLLICYTTNAFPK (UniProt P84095)	-0.108	0.0979
RNF114_Q9Y508_64_KPVCGVCR (UniProt Q9Y508)	0.0642	-0.0371
RFC3_P40938_32_NLVQCGDFPHLLVYGPSGAGK (UniProt P40938)	-0.122	0.124
PRKCQ_Q04759_193_QCNAAIHK (UniProt Q04759)	-0.474	-0.576
PTPMT1_Q8WUK0_127+132_YQSLGQCVYVHCK (UniProt Q8WUK0)	0.0587	-0.0194
RHOT2_Q8IXI1_185_QLRPACAQALTR (UniProt Q8IXI1)	-0.151	0.0492
RANBP2_P49792_1243_ICANHYISPDMK (UniProt P49792)	0.0568	0.0875
PRPS2_P11908_165_NCIIVSPDAGGAKR (UniProt P11908)	0.121	-0.113
PSME1_Q06323_101_KKGEDEDKGPPCGPVNCNEK (UniProt Q06323)	-0.428	-1.54
PRPS1_P60891_41_KFSNQETCVEIGESVR (UniProt P60891)	0.0818	0.329
PRXL2A_Q9BRX8_88_RPGCFLCR (UniProt Q9BRX8)	-2.04	-2.18
PRKDC_P78527_1742_FNNYVDCMK (UniProt P78527)	0.239	-0.0715
QRSL1_Q9H0R6_278_LCIGIPK (UniProt Q9H0R6)	0.155	0.0481
PXN_P49023_505_ECFTPFVNGSFFEHDGQPYCEVHYHER (UniProt P49023)	0.192	0.386
RANBP2_P49792_2982_VCANHVITK (UniProt P49792)	0.0357	0.111
PRKDC_P78527_2093_DPTVHDDVLELEMDELNRHECMAPLTALVK (UniProt P78527)	-0.156	-0.199
